Shown is part of a subset that was picked to be rich in hits.
nsP2pro primary: CHIKV nsP2 protease inhibition, primary qHTS; Q8JUX6; FRET peptide cleavage, nsP2pro, fluorescence 1 h; Potency, µM (highest dose often 24.9 µM), without a hit: at the highest dose activity change, negative = inhibition, actives largely listed as inhibitors; hit rate 1.1% among 31,000; AID 1964107; also: nearly all actives have a fitted effect of over 60% in size
Target sequence (Q8JUX6 whole entry, looked up): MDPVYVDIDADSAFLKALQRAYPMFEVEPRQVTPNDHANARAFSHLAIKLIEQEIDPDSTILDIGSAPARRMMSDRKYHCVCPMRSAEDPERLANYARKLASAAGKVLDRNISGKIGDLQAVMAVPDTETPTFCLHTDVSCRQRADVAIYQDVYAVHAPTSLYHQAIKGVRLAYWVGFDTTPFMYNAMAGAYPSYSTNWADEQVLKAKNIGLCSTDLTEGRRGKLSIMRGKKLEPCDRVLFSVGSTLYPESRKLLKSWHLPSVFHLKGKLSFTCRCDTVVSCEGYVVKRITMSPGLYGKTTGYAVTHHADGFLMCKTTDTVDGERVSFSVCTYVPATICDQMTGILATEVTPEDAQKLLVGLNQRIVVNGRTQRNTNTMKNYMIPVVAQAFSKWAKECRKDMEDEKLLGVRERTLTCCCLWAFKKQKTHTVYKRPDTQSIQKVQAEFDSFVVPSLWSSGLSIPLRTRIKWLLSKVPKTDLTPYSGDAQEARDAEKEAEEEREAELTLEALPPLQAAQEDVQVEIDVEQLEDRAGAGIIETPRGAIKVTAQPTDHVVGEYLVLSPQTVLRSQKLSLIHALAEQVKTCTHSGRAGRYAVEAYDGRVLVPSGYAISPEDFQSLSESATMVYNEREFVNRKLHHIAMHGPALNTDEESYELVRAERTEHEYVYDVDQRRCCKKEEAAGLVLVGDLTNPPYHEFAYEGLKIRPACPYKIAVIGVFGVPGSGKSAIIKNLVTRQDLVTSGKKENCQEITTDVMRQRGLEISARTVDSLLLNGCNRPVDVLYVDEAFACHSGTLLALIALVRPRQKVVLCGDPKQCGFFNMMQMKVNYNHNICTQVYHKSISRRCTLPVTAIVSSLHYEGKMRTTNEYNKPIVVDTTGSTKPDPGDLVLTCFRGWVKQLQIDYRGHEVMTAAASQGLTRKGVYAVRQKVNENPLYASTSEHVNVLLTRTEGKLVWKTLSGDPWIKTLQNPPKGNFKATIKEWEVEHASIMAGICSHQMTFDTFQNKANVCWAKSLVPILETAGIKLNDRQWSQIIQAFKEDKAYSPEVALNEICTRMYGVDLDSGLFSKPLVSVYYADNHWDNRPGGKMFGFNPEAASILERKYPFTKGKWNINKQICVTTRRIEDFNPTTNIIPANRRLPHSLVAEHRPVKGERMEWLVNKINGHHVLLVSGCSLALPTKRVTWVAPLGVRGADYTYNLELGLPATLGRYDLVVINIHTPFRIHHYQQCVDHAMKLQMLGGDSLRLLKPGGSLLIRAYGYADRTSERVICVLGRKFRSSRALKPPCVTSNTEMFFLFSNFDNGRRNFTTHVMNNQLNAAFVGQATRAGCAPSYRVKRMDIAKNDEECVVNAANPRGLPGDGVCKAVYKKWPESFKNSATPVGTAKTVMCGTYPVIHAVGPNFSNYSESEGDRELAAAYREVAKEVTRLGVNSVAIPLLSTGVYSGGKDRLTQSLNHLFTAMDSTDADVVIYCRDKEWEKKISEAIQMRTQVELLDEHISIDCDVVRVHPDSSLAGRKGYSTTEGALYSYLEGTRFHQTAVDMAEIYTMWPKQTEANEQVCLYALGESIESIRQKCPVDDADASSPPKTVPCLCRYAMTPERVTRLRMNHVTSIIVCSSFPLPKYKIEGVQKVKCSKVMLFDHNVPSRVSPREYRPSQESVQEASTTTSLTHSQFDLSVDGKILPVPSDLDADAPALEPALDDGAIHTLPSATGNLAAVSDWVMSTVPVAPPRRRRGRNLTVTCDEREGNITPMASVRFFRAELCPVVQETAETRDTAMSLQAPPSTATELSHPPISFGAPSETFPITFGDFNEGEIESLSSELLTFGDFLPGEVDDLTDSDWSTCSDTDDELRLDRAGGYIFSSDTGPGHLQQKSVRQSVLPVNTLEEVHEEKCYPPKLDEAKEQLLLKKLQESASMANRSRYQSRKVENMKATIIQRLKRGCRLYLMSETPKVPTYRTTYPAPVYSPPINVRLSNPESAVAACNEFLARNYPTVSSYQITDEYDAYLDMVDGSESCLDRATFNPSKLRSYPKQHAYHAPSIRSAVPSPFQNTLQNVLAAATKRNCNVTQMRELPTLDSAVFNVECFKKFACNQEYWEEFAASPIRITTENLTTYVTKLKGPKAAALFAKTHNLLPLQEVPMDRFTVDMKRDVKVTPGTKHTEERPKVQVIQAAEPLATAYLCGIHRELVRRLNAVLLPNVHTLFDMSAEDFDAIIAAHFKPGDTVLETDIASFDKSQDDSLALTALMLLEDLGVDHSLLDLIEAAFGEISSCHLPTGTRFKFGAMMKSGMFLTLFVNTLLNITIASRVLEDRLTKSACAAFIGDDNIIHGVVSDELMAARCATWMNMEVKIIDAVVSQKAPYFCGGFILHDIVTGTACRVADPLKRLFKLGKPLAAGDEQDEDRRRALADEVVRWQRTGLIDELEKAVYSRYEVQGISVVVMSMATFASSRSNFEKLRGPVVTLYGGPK
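Recombinant nsP2pro (150 nM) was preincubated with compound 15 min at room temperature in 10 mM Tris-HCl pH 8.0, 0.01% Tween 20. Peptide 2 FRET substrate (2.5 uM) was then added and fluorescence read after 1 h. Seven-point series, up to 25 uM.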
nsP2 cell sec: inhibits CHIKV nsP2 protease in cells; shares compounds with nsP2pro primary; cell-based CHIKV nsP2 protease reporter assay; Potency, µM (top dose mostly 51.1 µM), without a hit: at the highest dose activity change, negative = inhibition, most hits filed as inhibitors; hit rate 10% among 450; AID 1964100; also: nearly all actives have a fitted effect of over 70% in size
NSP2 full ctr: inhibits full-length CHIKV NSP2 enzyme; hit rate 39% among 410; Potency, µM (highest dose often 50.7 µM), for inactives: at the top dose activity change, negative = inhibition, hits mostly inhibitors; shares compounds with nsP2pro primary; Full-length CHIKV NSP2 protease enzymatic counterscreen; also: nearly all actives have a fitted effect of over 65% in size
Furin counterscr: selectivity counter-screen for CHIKV nsP2 protease inhibitors: human furin; AID 1964102; hit rate 6% among 410; Recombinant human furin enzymatic counterscreen, fluorogenic substrate; Potency, µM (series often up to 50.6 µM), inactives show top-dose activity change, negative = inhibition, actives largely listed as inhibitors; shares compounds with nsP2pro primary
NS23 peptide cs: nsP2pro inhibition on native NS2/3 peptide substrate | shares compounds with nsP2pro primary | Purified CHIKV nsP2 protease, endogenous NS2/3 peptide cleavage | Potency, µM (series often up to 51 µM), for inactives: at the highest dose activity change, negative = inhibition, usual class: inhibitors | hit rate 34% among 410 | AID 1964103; also: nearly all actives have a fitted effect of over 55% in size
Papain cs: inhibits papain in a CHIKV nsP2 protease selectivity counterscreen. shares compounds with nsP2pro primary. purified papain protease activity, enzymatic inhibition. Potency, µM (titrated, usually from 51 µM), for inactives: at the highest dose activity change, negative = inhibition, usual class: inhibitors. hit rate 5% among 410
nsP2pro confirm: CHIKV nsP2 protease inhibition, confirmatory qHTS; hit rate 43% among 410; Potency, µM (titrated, usually from 25.5 µM), for inactives: top-dose activity change, negative = inhibition, actives largely listed as inhibitors; AID 1964105; CHIKV nsP2 protease enzymatic activity, qHTS; shares compounds with nsP2pro primary; also: nearly all actives have a fitted effect of over 75% in size
HCV NS3 counter: selectivity counter-screen for CHIKV nsP2 protease inhibitors: HCV NS3/4A | Potency, µM (doses to about 50.9 µM), actives largely listed as inhibitors | hit rate 20% among 410 | HCV NS3/4A protease biochemical counterscreen | shares compounds with nsP2pro primary; also: nearly all actives have a fitted effect of over 55% in size
* hit, by the source's call; i = inactive; ? = inconclusive; [ ] = another dose, or the depositor's remark. Calls follow the shape of the full dose curve. % is scaled to controls: 0 for no effect and ±100 for the full control effect; potency is read from the fitted curve at half-maximal effect.

SMILES | nsP2pro primary | others
CC(C)(C)OC(=O)N1CCN(c2ccc(NCc3ccc4c(c3)OCO4)cc2)CC1 | ? | nsP2 cell sec=6.5µM*;NSP2 full ctr=0%;Furin counterscr=-12%;NS23 peptide cs=-22%;Papain cs=3%;nsP2pro confirm=-6%;HCV NS3 counter=i
O=S1(=O)N=C(Oc2ccccc2Br)c2ccccc21 | i
Cc1cc(C)nc(NC(=S)N2CCN(c3cccc4cnccc34)CC2)c1 | -5%
CN(Cc1nc(-c2ccccc2)no1)C(=O)c1cccc(C2CCNC2)c1 (stereo unspecified) | 5%
CN(C)c1cccc(NS(=O)(=O)c2ccc(NC(=O)Cc3ccc(Cl)c(Cl)c3)cc2)c1 | -27%
O=S(=O)(Nc1ccc2ccccc2c1)c1ccc(NCc2ccc(Br)cc2O)cc1 | 4%
O=C(CC1C(=O)OCCN1Cc1ccccc1)Nc1cccc(C(F)(F)F)c1 (stereo unspecified) | -16%
CC=CC1C(C(=O)OCc2c(F)c(F)c(COC)c(F)c2F)C1(C)C (stereo unspecified) | 15%
O=C1Nc2ccccc2/C1=C\c1ccc([N+](=O)[O-])cc1 | -9%
Cc1cc(C2=NOC(c3cc(Cl)cc(Cl)c3)(C(F)(F)F)C2)ccc1C(=O)NCC(=O)NCC(F)(F)F (stereo unspecified) | 6%
CCOc1ccc(/C=C/C(=O)Nc2sc3c(c2C(=O)OC)C(C(=O)OC)CC3)cc1 (stereo unspecified) | 2.8µM* | nsP2 cell sec=-10%;NSP2 full ctr=?;Furin counterscr=2%;NS23 peptide cs=4.7µM*;Papain cs=-2%;nsP2pro confirm=3.7µM*;HCV NS3 counter=i
CCC=CCC=CCC=CCCCCCCCC(=O)O | -30%
COc1ccc(Cl)cc1C(=O)Nc1ccc(-c2nnc3n2CCCCC3)cc1 | -2%
Cc1ccc(C(=O)N2CCC(N3CCOCC3=O)CC2)cc1 | -7%
CC(=O)Nc1ccc(CC(=O)N2CCC3(CCc4nn(Cc5ccccc5)c(=O)n4CC3)CC2)cc1 | -3%
CC(=O)c1c(C)oc2c1cc(NS(=O)(=O)c1c(C)cc(C)cc1C)c1ccccc12 | -27%
Cc1cc(N[S+](=O)([O-])c2cc3c(cc2Cl)NC(=O)CO3)ccc1Br | -16%
COc1ccccc1CNc1nc2c(S(=O)(=O)c3ccc(C)c(C)c3)nnn2c2ccc(Cl)cc12 | -11%
Cc1nc(C)c(C(=O)Nc2nn(Cc3ccccc3)c3cccc(OC(C)C)c23)o1 | -11%
O=C1Nc2ccccc2CC12CCN2Cc1ccc(OC(F)(F)F)cc1 (stereo unspecified) | 2%
CC(=O)C1CCC2C3CC=C4CC(O)CCC4(C)C3CCC12C (stereo unspecified) | -25%
NCCC[C@H](N)CC(=O)N[C@H]1CNC(=O)[C@H]([C@H]2C[C@H](O)N=C(N)N2)NC(=O)/C(=C/NC(N)=O)NC(=O)[C@H](CO)NC(=O)[C@H](CO)NC1=O | 7%
O=C(NCC(c1cccnc1)N1CCc2ccccc2C1)c1ccc(F)c(F)c1 (stereo unspecified) | ? | nsP2 cell sec=-12%
COc1ccc(-c2cc3c(=O)n(CCNC(=O)c4ccsc4)ccn3n2)cc1 | i
O=C1c2ccccc2NC(c2ccc(-c3ccc(-c4ccccc4)cc3)o2)N1O (stereo unspecified) | i
CC(C)CCNC(=O)[C@H](CC(C)C)NC(=O)[C@H]1O[C@@H]1C(=O)O | -10%
c1nc(NCCc2cnc[nH]2)c2cc(-c3ccoc3)ccc2n1 | 4%

Assay outcomes as filed in PubChem BioAssay.
